Sm TGR inh = inhibitors of Schistosoma mansoni thioredoxin glutathione reductase. Q962Y6. purified TGR, DTNB reduction, TNB absorbance 405 nm. Potency, µM (highest dose often 114 µM), without a hit: at the highest dose activity change, negative = inhibition, usual class: inhibitors. hit rate 3% among 360,000. AID 485364; further: potency means the concentration at half of the fitted maximal effect; on the % scale 0 is the no-effect control and ±100 the full control effect; nearly all actives have a fitted effect of over 60% in size
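First, TGR (20 nM dispensed) and NADPH were mixed with compound. Second, a 15 min room-temperature incubation followed. Third, further NADPH and then DTNB were added to start the reaction. Finally, TNB absorbance was monitored kinetically.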
Pf growth 96h = inhibits malaria parasite growth, 96 h; P. falciparum luciferase reporter growth, 96 h; Potency, µM (top dose mostly 28.7 µM), inactives show at the highest dose activity change, negative = inhibition, most hits filed as inhibitors; hit rate 6.9% among 320,000; further: potency means the concentration at half of the fitted maximal effect; on the % scale 0 is the no-effect control and ±100 the full control effect
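P. falciparum expressing integrated firefly luciferase, in erythrocytes at 2% hematocrit, 0.05% parasitemia, incubated with compounds 96 h at 37 C, 5% CO2. Growth inhibition read as loss of luminescence; two-generation exposure targets delayed-death apicoplast inhibitors.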
NS1 inh = influenza NS1 inhibition. Potency, µM (titrated, usually from 46.1 µM), without a hit: top-dose activity, positive = more growth. hit rate 0.4% among 270,000. AID 2326; calls by dose curve; further: potency means the concentration at half of the fitted maximal effect; actives are rising curves; nearly all actives have a fitted effect of over 50% in size
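A cell-based growth assay was used: compounds that relieve NS1-induced slow growth of budding yeast raise OD600. Assay medium was yeast nitrogen base with ammonium sulphate and -URA supplement, pH 6.0, with 2% galactose.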
Pf growth 48h = inhibits P. falciparum growth in the first generation, 48 h | P. falciparum luciferase growth in erythrocytes, 48 h | Potency, µM (top dose mostly 28.7 µM), for the others: at the top dose activity change, negative = inhibition, actives largely listed as inhibitors | hit rate 5.9% among 310,000 | AID 504832; further: potency means the concentration at half of the fitted maximal effect; on the % scale 0 is the no-effect control and ±100 the full control effect
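Growth was read as firefly luciferase luminescence after a 48 h, 37 C, 5% CO2 exposure of compounds to reporter-bearing P. falciparum cultures (0.1% parasitemia, 2% hematocrit final) in Albumax-supplemented RPMI 1640.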
Shiga inhibitor = inhibitors of Shiga toxin in Vero cells | Vero cells, Shiga toxin protein synthesis inhibition reporter | inhibition, % at 38.7 µM | hit rate 9.2% among 290,000; in the data active means inhibition mostly above about 28%, no sharp cut-off; inactive means mostly below about 43%; further: 0% is about no effect
Cycloheximide cs = affects cycloheximide protein synthesis inhibition readout, counter-screen | AID 2314 | cell reporter, cycloheximide protein synthesis inhibition counterscreen | max response, % | hit rate 12% among 300,000; in the data active means max response mostly above about 13%, no sharp cut-off; inactive means mostly below about 14%; further: read at 38.3 µM for the half of the compounds with a filed dose; 0% is about no effect
* marks the source's active call; other numbers are inactive results; i = inactive; ? = inconclusive; · = not tested or not shown; + = active, no number; [ ] = another dose, or the depositor's remark. Rows were chosen to be rich in hits. Some 21% of all compounds tested hit in one or more screens of this group. Unless noted, the call rests on the fitted dose curve; in most records, active means well fitted curve in the direction sought with a large enough effect; inconclusive means small, poorly fitted or top-dose-only effect, or another doubt; inactive means no such curve, though single readings can be large; an effect the other way counts as inactive or inconclusive.

SMILES	Sm TGR inh	Pf growth 96h	NS1 inh	Pf growth 48h	Shiga inhibitor	Cycloheximide cs
Cn1c(SCc2cccc(Cl)c2)nc(C(F)(F)F)cc1=O	?	-18%	-7%	-27%	-18	9
Nc1ccc2nc(SCC(=O)N3CCOCC3)sc2c1	14%	25%	2%	36%	71*	31*
Cc1ccc(S(=O)(=O)/N=C2/NC(=O)/C(=C/c3cccnc3)S2)cc1	-15%	14%	-3%	-8%	-15	-3
CC(=O)Nc1c2sscc-2n(C)c1=O	·	·	·	·	36*	47*
CC(=O)SC(C[N+](=O)[O-])c1cn(C(C)=O)c2ccccc12 (centres undefined)	4.5µM*	?	-194%	?	26	18
CCOC(=O)c1c(C)n2c3c(cc(C)cc13)CCC2	0%	44%	·	-3%	12	7
O=C1C(=O)N(c2ccccn2)C(c2cccc([N+](=O)[O-])c2)/C1=C(/O)c1ccc(Br)cc1 (centres undefined)	5%	?	9%	28%	·	-2
COc1ccc2cc(S(=O)(=O)N3CCCC(C)C3)ccc2c1 (centres undefined)	8%	-2%	7%	-17%	-4	-8
O=C(CSc1nc2nc3c(cc2c(=O)n1-c1ccccc1)CCCC3)Nc1cccc2ccccc12	6%	5.9µM*	24%	5.9µM*	14	-6
CCN(Cc1ccc(OC)c(F)c1)C(=O)/C=C/c1ccc(S(=O)(=O)N2CCOCC2)cc1	-2%	9.3µM*	·	10µM*	·	·
O=C(NC(=S)Nc1ccc2c(c1)OCCO2)c1ccco1	16µM*	179%	0%	0%	100*	46*
CNC(=O)COC(=O)c1ccccc1NC(=O)c1ccco1	10%	3%	1%	-2%	19	1
O=C(CSc1nc(O)cc(=O)n1-c1ccccc1)NC1CCCCC1	-18%	·	?	2.6µM*	27	3
Cc1ccc(CN2CCC(NC(=O)c3ccccc3)CC2)cc1	-10%	24%	-2%	5%	0	-1
Cc1nc2ccc3nc(NC(=O)C4COc5ccccc5O4)sc3c2s1 (centres undefined)	-1%	?	-28%	-5%	18	3
c1ccc(-n2cnc3ccccc32)nc1	-12%	-9%	-4%	18%	13	11
CCN(CC)S(=O)(=O)c1ccc(N/N=C/c2ccc(O)cc2)nc1	-2%	?	-2%	-21%	-8	-6
c1ccc(CN2CCC(=NNc3nc4ccccc4[nH]3)CC2)cc1	-2%	?	·	-2%	31	33*
CCCNC(=O)CN1C(=O)NC(CCSC)C1=O (centres undefined)	-6%	4%	0%	1%	2	-3
COc1ccc(CN(C)C(=O)c2oc3ccccc3c2CSC)cc1F	-9%	-1%	-17%	3%	-5	-6
O=C(NC1=C(Nc2ccc(F)cc2)C(=O)c2ccccc2C1=O)c1ccc(Cl)cc1	22µM*	0.37µM*	-6%	0.52µM*	+	16*
COc1ccc(C(C)=O)cc1COC(=O)c1cnc(Cl)c(Cl)c1	1.4µM*	-7%	-1%	-7%	-15	1
CC(=O)c1nc2ccccc2n1S(=O)(=O)c1ccc(C)cc1	2%	3%	4%	100%	3	23*
Cc1cc(=O)oc2cc(OC(C)C(=O)NCC3CCC(C(=O)O)CC3)ccc12 (centres undefined)	4%	?	6%	-35%	-5	-1
O=C(NCc1ccc(N2CCCC2=O)cc1)c1cnccn1	9%	?	-1%	·	-9	-1
SMILES	Sm TGR inh	Pf growth 96h	NS1 inh	Pf growth 48h	Shiga inhibitor	Cycloheximide cs
CC(OC(=O)c1ccc2ncsc2c1)C(=O)Nc1cccc(Cl)c1 (centres undefined)	-7%	41%	·	9%	·	·
COc1ccc(C(=O)Oc2cccc(Nc3ncnc4ccccc34)c2)cc1OC	-11%	2.3µM*	-15%	12%	3	8
COc1ccccc1-n1c(/C=C/c2ccccn2)nc2ccccc2c1=O	-18%	?	-4%	?	-7	0
COC(=O)c1ccc2c(=O)n(Cc3ccco3)c(SCC(=O)Nc3cc(C)on3)nc2c1	-21%	-6%	1%	4.7µM*	-5	-3
O=C(c1ccccc1)N1CCc2cc(CNS(=O)(=O)c3ccccc3Cl)ccc21	1%	·	·	·	·	·
Cn1[nH]c(=O)c(Cl)c(Cl)c1=O	-18%	·	1%	17%	4	-2
CC1(C)CC(NC(=O)c2ccc(Cl)c(Cl)c2)CC(C)(C)N1	-26%	-81%	17%	?	-11	0
CC(C)(C)c1cc2c(O)c(c1)Cc1cc(C(C)(C)C)cc(c1O)Cc1cc(C(C)(C)C)cc(c1O)Cc1cc(C(C)(C)C)cc(c1O)Cc1cc(C(C)(C)C)cc(c1O)Cc1cc(C(C)(C)C)cc(c1O)Cc1cc(C(C)(C)C)cc(c1O)Cc1cc(C(C)(C)C)cc(c1O)C2	·	·	-9%	·	·	·
COCc1nc2oc3ccc(C)cc3c(=O)c2cc1C(=O)OC	0%	130%	5%	108%	42	23*
COc1ccc(C(=O)O/N=C(\N)c2ccc(Cl)cc2)cc1	7%	?	-52%	-26%	88*	37*
Cc1c(C(=O)N2CCC(C)CC2)c(S(=O)(=O)NCc2ccc(Cl)cc2)c(C)n1C	7%	·	·	·	·	·
CCOC(=O)[C@H]1[C@H]2COc3ccc(Cl)cc3[C@@H]2N2C(=O)CN(Cc3ccco3)C(=O)[C@@]12C	16µM*	?	·	?	·	·
COc1ccc(-c2ccnc3nc(-n4cccc4)nn23)cc1	?	?	?	?	-9	-2
Cc1ccccc1C(=O)Nc1nnc(-c2ccc(C(C)(C)C)cc2)s1	-6%	i	12%	22%	-9	16*
CC1(C)CC(Nc2ccc(Nc3ccccc3)cc2)CC(C)(C)N1	6.3µM*	7.4µM*	-4%	3.3µM*	-10	-2
Cc1ccccc1CN1CCN(C(=O)c2ccco2)CC1	0%	123%	1%	-14%	36	33*
Cc1cc(C)nc(SCC(=O)c2ccc(F)cc2)n1	-21%	222%	12%	-18%	31*	17*
CC(=O)c1cnc(-c2cccc(Cl)c2)s1	2%	101%	3%	8%	19	14
CC(=O)NC(c1cc(F)c2cccnc2c1O)C1CC1 (centres undefined)	-1%	?	·	?	·	·
S=C(NCc1ccco1)N1CCN(Cc2ccc(Cl)cc2Cl)CC1	3%	10µM*	-52%	?	10	-4
CCN(c1ccccc1)S(=O)(=O)c1ccc(Cl)c(C(=O)N(CC2CCCO2)C2CCS(=O)(=O)C2)c1 (centres undefined)	7%	?	·	1.7µM*	-10	-2
COc1ccc(N(CC(=O)NCc2ccco2)S(C)(=O)=O)cc1Cl	79µM*	-17%	5%	4%	19	6
CN1CCN(c2ccc(-c3nc(-c4ccccc4)no3)cc2[N+](=O)[O-])CC1	-9%	·	·	·	·	·
O=C(Nc1ccccc1CC[N+](=O)[O-])N1CCN(c2ccccc2)CC1	2.2µM*	12µM*	·	10µM*	-6	13
CN(C(=S)NC(=O)c1ccc(Cl)cc1)C1CCCCC1	79µM*	10µM*	3%	?	72*	50*
CCCOc1ccc(-c2nc(N3CCN(C)CC3)c3ccccc3n2)cc1	2%	?	-6%	-1%	61*	33*
COC(=O)/C=c1/sc2nc3ccccc3n2c1=O	8%	?	-90%	?	-12	6

High-throughput results from PubChem.
